# Experimental data from PubChem BioAssay.
# Where “and” joins values, the source holds several entries; their conditions need not be identical. Equal values may be shown once. Records with an inconclusive call do not appear. For some assays here: Potency and affinity values are given separately. A structure can be active in one record and inactive in another. Calls of active or inactive are those of the source. Unless noted, how the calls were made is not given here.
# Legend:
# [1] = system: Aerobactin synthetase IucA (Klebsiella pneumoniae hvKP1); assay: IucA enzyme inhibition, primary screen, biochemical, Spectrum library (AID 1346200); conditions: malachite green pyrophosphate, A620, at 8 µM, stronger effect = lower value;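 further: 100% = wells without compound and 0% = wells lacking enzyme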
# [2] = system: Aerobactin synthetase IucA (Klebsiella pneumoniae, hypervirulent); assay: biochemical IucA inhibition screen of LOPAC library by absorbance (AID 1346212); conditions: IucA enzyme assay, absorbance (OD) readout; stronger effect = lower value;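 tested at 8 µM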;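 further: 100% = no compound wells and 0% = no enzyme wells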
# [3] = blockers of polyQ-driven CASP3 activation – cell-based (AID 1583); conditions: polyglutamine-induced caspase-3 activation, cell assay; stronger effect = higher value;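 tested at 10 µM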
# [4] = yeast 75Q aggregation reduction – 75Q-TubU reporter (AID 1593); conditions: Yeast 75Q polyglutamine aggregation reporter
# [5] = restoration of touch response, mutant HTT neurons – whole organism, C. elegans mechanosensory neurons, N-terminal huntingtin (AID 1599); conditions: C. elegans polyQ-huntingtin mechanosensory neurons, stronger effect = higher value
# [6] = blockers of cytochrome c efflux from mitochondria – biochemical, purified mitochondria (AID 1603); conditions: stronger effect = lower value;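 further: mouse liver mitochondria challenged with calcium chloride; signal normalized to the plate average as 100%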
# [7] = polyglutamine aggregate formation blockers (AID 1604); conditions: polyglutamine-induced protein aggregation inhibition assay; stronger effect = higher value; tested at 2.5 µM
# [8] = glutamate transport activators, MN-1 cells, MN-1 cell line (AID 1612); conditions: MN-1 motor neuron cells, stronger effect = higher value;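 further: tested at 1 µM final; 0% = mean of DMSO vehicle wells on each plate; positive means more glutamate uptake than control and negative means less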
# [9] = GFP-Q80 aggregate reduction, neuronal-like cells, cell-based, NGF-treated PC12, GFPQ80 (AID 1614); conditions: PC12 NGF-treated GFP-polyQ80 inclusion reduction;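 further: lower means fewer inclusions and 0 means no inclusions at all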
# [10] = 75Q-TubH aggregate inhibition, S. cerevisiae, yeast (AID 1616); conditions: S. cerevisiae 75Q-TubH polyglutamine aggregation suppression; stronger effect = higher value
# [11] = target: Huntingtin (Homo sapiens) (UniProt P42858); assay: mutant huntingtin aggregation blockers – QA1, dose response (AID 1584); conditions: in vitro mutant huntingtin aggregation assay; confirmation test; at 10 µM; stronger effect = lower value
# [12] = P. berghei load reduction in hepatocytes – cell-based, HepG2, luciferase luminescence, HepG2 viability, primary screen (AID 624349; in the data active means parasite load remaining mostly below about 12%, no sharp cut-off; inactive means mostly above about 10%;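 further: 100% = mean of DMSO negative control wells on the same plate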); conditions: P. berghei liver stage in HepG2, luciferase luminescence, concentration not given here; parasite load remaining: stronger effect = lower value; viability: measured here: HepG2 viability without parasites
# [13] = target: Mitogen-activated protein kinase 7 (Homo sapiens) (UniProt Q13164); assay: Gal4-ERK5 driven luciferase induction – cell-based, HTS, primary screen (AID 1508626;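 active means luciferase signal above three times the same-plate solvent-only control wells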;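 further: luciferase driven by Gal4-ERK5 fusion binding five Gal4 sites before minimal TATA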); conditions: HeLa Gal4-ERK5 transactivation, 18 h, at 5 µM, stronger effect = higher value
# [14] = viability loss with induced miR-34 in A549 – imaging, A549 dox-inducible miR-34, nuclei and caspase counts, primary screen (AID 1347080;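 active means compounds whose cell count with miR-34 switched on is under 0.7 times the count with it off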); conditions: A549 miR-34 inducible, Hoechst nuclei count, 48 h, stronger effect = lower value
# [15] = blockers of cellular phospholipid synthesis – cell-based, LOPAC library, screen 4, primary screen (AID 1347384); conditions: animal cells, phospholipid biosynthesis inhibition screen; at 10 µM
# [16] = MELAS cybrid and Rieske KO viability enhancers – cell-based, MELAS cybrids, Rieske KO mouse fibroblasts, CellTiter-Glo, primary screen (AID 1508586;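 active means mean z-score across replicates of 1.96 or higher in either the MELAS or the Rieske mutant cell line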;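 further: z relative to plate mean and SD of compound and empty wells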); conditions: low glucose
# [17] = target: ATP-dependent translocase ABCB1 (Homo sapiens) (UniProt P08183); assay: P-glycoprotein substrate transport blockade – cell-based (AID 377; in the data active means fluorescence slope change above about 50%); conditions: MDR1-expressing cells, fluorescent substrate accumulation slope; stronger effect = higher value; concentration not given here
# [18] = chitosan synthesis blockers in C. neoformans – flow cytometry, Cibacron Brilliant Red staining (AID 1347148); conditions: Cryptococcus neoformans chitosan, stronger effect = lower value; at 10 µM unless noted;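 further: compound exposure lasted three days at 37 degrees C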
# [19] = cell number ratio, induced over uninduced
# Chain of ATP-dependent translocase ABCB1 (Homo sapiens) (P08183 whole entry, looked up): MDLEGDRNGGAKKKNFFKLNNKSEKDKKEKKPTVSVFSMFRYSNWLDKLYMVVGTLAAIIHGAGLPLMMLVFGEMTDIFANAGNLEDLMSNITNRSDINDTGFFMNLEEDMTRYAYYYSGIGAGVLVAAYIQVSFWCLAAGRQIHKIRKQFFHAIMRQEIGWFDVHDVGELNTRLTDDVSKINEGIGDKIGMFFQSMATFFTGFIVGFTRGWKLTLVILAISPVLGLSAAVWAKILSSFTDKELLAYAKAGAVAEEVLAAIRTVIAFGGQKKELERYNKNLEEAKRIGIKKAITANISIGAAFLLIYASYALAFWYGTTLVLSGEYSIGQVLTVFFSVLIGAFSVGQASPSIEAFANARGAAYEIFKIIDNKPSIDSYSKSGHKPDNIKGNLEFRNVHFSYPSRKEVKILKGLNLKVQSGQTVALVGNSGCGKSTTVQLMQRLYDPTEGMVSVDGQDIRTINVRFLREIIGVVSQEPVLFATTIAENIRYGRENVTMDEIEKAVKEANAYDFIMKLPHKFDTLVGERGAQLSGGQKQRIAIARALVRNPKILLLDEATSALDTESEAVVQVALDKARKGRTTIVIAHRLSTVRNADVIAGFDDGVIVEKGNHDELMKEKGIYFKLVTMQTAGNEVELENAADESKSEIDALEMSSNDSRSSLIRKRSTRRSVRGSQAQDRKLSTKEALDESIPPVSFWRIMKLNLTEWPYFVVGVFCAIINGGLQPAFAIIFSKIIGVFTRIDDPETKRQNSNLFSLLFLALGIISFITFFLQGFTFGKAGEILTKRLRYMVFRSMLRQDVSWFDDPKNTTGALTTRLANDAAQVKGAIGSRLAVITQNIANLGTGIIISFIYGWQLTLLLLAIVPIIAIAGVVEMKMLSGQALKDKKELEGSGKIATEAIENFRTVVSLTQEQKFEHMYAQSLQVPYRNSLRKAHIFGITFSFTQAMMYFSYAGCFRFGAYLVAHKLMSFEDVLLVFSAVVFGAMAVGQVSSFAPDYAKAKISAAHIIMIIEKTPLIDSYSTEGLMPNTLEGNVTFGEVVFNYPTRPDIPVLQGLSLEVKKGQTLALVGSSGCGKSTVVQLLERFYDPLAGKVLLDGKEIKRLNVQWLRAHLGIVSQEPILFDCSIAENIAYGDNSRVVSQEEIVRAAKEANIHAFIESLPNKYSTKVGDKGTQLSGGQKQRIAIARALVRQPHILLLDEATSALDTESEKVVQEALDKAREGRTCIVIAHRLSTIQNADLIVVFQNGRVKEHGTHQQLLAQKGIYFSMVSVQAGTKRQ
# Chain of Huntingtin (Homo sapiens) (P42858 whole entry, looked up): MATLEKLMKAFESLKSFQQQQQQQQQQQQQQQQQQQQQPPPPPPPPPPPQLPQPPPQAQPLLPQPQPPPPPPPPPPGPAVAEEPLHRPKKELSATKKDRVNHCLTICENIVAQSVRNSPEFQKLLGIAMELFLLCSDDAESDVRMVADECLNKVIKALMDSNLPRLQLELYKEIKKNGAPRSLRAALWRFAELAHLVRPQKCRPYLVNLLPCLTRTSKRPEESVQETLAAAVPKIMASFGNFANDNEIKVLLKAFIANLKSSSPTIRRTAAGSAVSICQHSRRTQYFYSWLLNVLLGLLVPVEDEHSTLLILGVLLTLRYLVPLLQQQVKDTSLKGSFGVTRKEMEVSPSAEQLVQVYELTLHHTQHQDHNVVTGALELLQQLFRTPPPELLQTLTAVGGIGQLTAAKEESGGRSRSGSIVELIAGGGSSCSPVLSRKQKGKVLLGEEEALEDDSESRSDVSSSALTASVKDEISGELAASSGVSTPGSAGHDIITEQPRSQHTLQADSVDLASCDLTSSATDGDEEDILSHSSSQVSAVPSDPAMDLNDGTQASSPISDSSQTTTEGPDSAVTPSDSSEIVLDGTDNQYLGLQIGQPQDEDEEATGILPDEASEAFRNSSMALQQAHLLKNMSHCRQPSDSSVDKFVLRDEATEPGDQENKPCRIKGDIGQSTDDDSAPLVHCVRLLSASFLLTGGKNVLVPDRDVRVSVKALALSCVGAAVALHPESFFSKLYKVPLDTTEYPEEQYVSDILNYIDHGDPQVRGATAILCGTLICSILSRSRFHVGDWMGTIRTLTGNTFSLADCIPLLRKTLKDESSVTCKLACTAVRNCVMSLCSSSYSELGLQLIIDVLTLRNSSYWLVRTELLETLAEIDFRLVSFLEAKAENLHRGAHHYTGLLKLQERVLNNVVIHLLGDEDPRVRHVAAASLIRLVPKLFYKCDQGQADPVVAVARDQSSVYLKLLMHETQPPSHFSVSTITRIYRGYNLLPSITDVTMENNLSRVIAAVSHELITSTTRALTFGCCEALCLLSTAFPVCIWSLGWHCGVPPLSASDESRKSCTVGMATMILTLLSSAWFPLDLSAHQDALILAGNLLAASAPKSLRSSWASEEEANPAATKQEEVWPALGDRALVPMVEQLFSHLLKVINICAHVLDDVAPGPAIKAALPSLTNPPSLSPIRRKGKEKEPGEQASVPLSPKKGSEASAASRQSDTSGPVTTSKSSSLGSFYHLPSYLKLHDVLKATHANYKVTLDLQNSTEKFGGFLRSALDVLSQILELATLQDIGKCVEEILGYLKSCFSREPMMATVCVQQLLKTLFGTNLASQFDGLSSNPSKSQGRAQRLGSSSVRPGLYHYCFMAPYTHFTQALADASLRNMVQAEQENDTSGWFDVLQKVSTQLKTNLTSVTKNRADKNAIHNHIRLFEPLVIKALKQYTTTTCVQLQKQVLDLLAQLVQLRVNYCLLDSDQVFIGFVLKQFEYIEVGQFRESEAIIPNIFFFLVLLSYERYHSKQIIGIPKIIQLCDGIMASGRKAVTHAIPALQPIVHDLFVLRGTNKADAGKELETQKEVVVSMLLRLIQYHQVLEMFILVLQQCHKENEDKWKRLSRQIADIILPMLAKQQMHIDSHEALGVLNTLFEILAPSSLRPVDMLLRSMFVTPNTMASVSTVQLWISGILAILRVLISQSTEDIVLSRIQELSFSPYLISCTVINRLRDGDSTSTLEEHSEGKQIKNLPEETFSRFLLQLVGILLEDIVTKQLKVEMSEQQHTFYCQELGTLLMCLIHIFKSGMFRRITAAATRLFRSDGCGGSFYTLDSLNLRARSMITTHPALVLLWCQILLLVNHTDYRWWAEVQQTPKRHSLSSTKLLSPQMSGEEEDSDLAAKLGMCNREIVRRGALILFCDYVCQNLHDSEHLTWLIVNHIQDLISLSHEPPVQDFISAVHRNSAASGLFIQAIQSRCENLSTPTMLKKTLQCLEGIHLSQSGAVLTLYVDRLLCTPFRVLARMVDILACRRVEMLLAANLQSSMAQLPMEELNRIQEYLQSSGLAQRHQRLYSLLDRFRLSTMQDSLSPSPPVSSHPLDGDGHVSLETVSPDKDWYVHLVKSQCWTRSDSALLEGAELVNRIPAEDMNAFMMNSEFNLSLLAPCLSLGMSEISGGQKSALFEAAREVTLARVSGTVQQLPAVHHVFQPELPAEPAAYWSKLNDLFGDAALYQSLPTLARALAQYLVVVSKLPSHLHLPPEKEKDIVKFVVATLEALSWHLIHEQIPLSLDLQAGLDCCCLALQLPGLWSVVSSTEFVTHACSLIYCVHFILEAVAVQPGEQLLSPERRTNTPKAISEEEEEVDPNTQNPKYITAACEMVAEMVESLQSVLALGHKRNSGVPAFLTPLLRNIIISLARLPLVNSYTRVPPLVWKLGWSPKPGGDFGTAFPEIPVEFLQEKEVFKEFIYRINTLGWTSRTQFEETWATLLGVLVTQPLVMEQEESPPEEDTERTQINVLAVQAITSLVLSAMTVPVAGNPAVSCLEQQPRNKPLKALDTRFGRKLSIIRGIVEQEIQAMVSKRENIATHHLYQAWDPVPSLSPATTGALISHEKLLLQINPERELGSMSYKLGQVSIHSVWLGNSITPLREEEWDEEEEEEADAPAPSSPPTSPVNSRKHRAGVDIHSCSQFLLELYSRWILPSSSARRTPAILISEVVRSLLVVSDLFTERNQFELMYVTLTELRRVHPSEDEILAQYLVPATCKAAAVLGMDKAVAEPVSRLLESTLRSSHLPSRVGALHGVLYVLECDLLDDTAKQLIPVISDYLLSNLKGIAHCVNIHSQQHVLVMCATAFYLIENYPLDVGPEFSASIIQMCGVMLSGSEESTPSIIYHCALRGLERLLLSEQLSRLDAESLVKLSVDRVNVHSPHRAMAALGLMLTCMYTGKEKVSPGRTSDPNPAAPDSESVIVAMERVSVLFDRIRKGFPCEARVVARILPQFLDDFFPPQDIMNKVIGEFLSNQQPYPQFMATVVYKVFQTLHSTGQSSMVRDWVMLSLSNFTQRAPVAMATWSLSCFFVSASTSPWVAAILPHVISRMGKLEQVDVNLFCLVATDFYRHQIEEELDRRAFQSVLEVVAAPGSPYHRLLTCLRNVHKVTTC
compound,measurement,setting,value
NC(=O)N1c2ccccc2C=Cc2ccccc21,activity remaining,[1],114% (inactive)
same,remaining activity,[2],102% (inactive)
Clc1ccccc1C(c1ccccc1)(c1ccccc1)n1ccnc1,activity remaining,[1],113% (inactive)
same,remaining activity,[2],117% (inactive)
NCCCC(=O)O,activity remaining,[1],119% (inactive)
same,remaining activity,[2],123% (inactive)
C[C@H]1c2cccc(O)c2C(O)=C2C(=O)[C@]3(O)C(O)=C(C(N)=O)C(=O)[C@@H](N(C)C)[C@@H]3[C@@H](O)[C@@H]21,activity remaining,[1],93.8% (inactive)
same,remaining activity,[2],104% (inactive)
CN(C)CCCN1c2ccccc2Sc2ccc(C(F)(F)F)cc21,activity remaining,[1],108% (inactive)
same,remaining activity,[2],97% (inactive)
Cc1cn[nH]c1,activity remaining,[1],102% (inactive)
same,remaining activity,[2],121% (inactive)
CN(C)CCCN1c2ccccc2Sc2ccccc21,activity remaining,[1],109% (inactive)
same,remaining activity,[2],95% (inactive)
c1ccc([C@H]2CN3CCSC3=N2)cc1,activity remaining,[1],117% (inactive)
same,remaining activity,[2],112% (inactive)
C[C@H](CS)C(=O)N1CCC[C@H]1C(=O)O,activity remaining,[1],99.1% (inactive)
same,remaining activity,[2],99.3% (inactive)
O=[N+]([O-])c1cccc2c(Br)[nH]nc12,activity remaining,[1],118% (inactive)
same,remaining activity,[2],110% (inactive)
CCC1(C)CC(=O)NC1=O (centres undefined),activity remaining,[1],123% (inactive)
same,remaining activity,[2],85.2% (inactive)
CCCCNc1ccc(C(=O)OCCN(C)C)cc1,activity remaining,[1],118% (inactive)
same,remaining activity,[2],97.3% (inactive)
O=NN(CCCl)C(=O)NCCCl,activity remaining,[1],123% (inactive)
same,remaining activity,[2],115% (inactive)
C[C@](N)(Cc1ccc(O)c(O)c1)C(=O)O,activity remaining,[1],121% (inactive)
same,remaining activity,[2],113% (inactive)
C[N+](C)(C)CCOC(N)=O,activity remaining,[1],93.2% (inactive)
same,remaining activity,[2],119% (inactive)
O=C(Nc1ccc([N+](=O)[O-])cc1Cl)c1cc(Cl)ccc1O,activity remaining,[1],93.6% (inactive)
same,remaining activity,[2],113% (inactive)
CCCC(C(=O)OCCN(CC)CC)(c1ccccc1)c1ccccc1,activity remaining,[1],105% (inactive)
same,remaining activity,[2],118% (inactive)
NCCCCCC(=O)O,activity remaining,[1],113% (inactive)
same,remaining activity,[2],113% (inactive)
CC(C)Cn1c(=O)n(C)c(=O)c2[nH]cnc21,activity remaining,[1],108% (inactive) and 118% (inactive)
same,remaining activity,[2],108% (inactive)
COc1cc([C@@H]2c3cc4c(cc3[C@H](O)[C@H]3COC(=O)[C@H]23)OCO4)cc(OC)c1OC,inhibition,[3],-31.7%
same,score,[4],0.81
same,rescue above control,[5],-13.8
same,cytochrome c release ratio,[6],1.06
same,inhibition of aggregation,[7],58.9%
same,glutamate uptake change,[8],21.3%
same,inclusion score,[9],2
same,aggregation suppression score,[10],0.784
C[n+]1cc2c3c(ccc2c2ccc4cc5c(cc4c21)OCO5)OCO3,inhibition,[3],89.4%
same,aggregation ratio,[11],0.44
same,score,[4],0.8
same,rescue above control,[5],-18
same,cytochrome c release ratio,[6],1.22
same,inhibition of aggregation,[7],-2.89%
same,glutamate uptake change,[8],-11.9%
same,aggregation suppression score,[10],0.576
CC[C@@]1(C2O[C@@H](C3O[C@@](O)(CC)[C@H](C)C[C@@H]3C)C[C@@H]2C)CC[C@H]([C@]2(C)CCC3(C[C@H](O)[C@@H](C)[C@@H]([C@H](C)[C@@H](OC)[C@H](C)C(=O)O)O3)O2)O1 (some centres undefined),parasite load remaining,[12],17.9% (inactive)
same,viability,[12],72.8%
same,luciferase signal,[13],32 AU (inactive)
N[C@@H](CC(=O)N1CCn2c(nnc2C(F)(F)F)C1)Cc1cc(F)c(F)cc1F,fold change,[14]; [19],0.907 (inactive)
CN1CCN(CCCN2c3ccccc3Sc3ccc(Cl)cc32)CC1,outcome,[15],inactive
CCn1cc(C(=O)O)c(=O)c2ccc(C)nc21,z-score,"[16]; MELAS cybrid survival, CellTiter-Glo 48 h, stronger effect = higher value",-0.303 (inactive) and 0.479 (inactive)
same,z-score,"[16]; Rieske KO mouse fibroblast survival, CellTiter-Glo 72 h",0.386 and -0.565
C=C1C2CC[C@H]3[C@]4(C)C[C@H](OC5OC(CO)C(OS(=O)(=O)O)C(OS(=O)(=O)O)C5OC(=O)CC(C)C)C[C@@H](C(=O)O)[C@H]4CC[C@]3(C2)[C@H]1O (some centres undefined),fluorescence slope change,[17],23.6% (inactive)
O=C(O)P(=O)(O)O,fluorescence slope change,[17],95.2% (active)
O=C1CC2OCC=C3CN4CC[C@]56c7ccccc7N1C5[C@H]2[C@H]3CC46 (some centres undefined),fold change,[14],0.917 (inactive)
CNC(C)[C@@H]1CC[C@@H](N)[C@@H](OC2[C@@H](N)C[C@@H](N)[C@H](OC3OC[C@](C)(O)[C@H](NC)[C@H]3O)[C@H]2O)O1 (some centres undefined),fold change,[14],0.833 (inactive)
O=C1OCCN1/N=C/c1ccc([N+](=O)[O-])o1,fold change,[14]; [19],0.857 (inactive)
CC(=O)C1=C(O)C2C3c4c[nH]c5cccc(c45)CC3C(C)(C)N2C1=O (centres undefined),fold fluorescence,[18],4.14 [at 148.6 µM] (inactive)
Nc1nc(Cl)nc2c1ncn2[C@@H]1O[C@H](CO)[C@@H](O)[C@H]1O,remaining activity,[2],115% (inactive)
Cc1cc(O)c2c(c1)C(=O)c1cc(O)cc(O)c1C2=O,remaining activity,[2],76.7% (inactive)
NCCCNCCCCNCCCN,remaining activity,[2],108% (inactive)
CCNC(=O)N1CCN(CCCC(c2ccc(F)cc2)c2ccc(F)cc2)CC1,remaining activity,[2],112% (inactive)
CO/N=C(\C(=O)N[C@@H]1C(=O)N2C(C(=O)O)=C(CSc3nc(=O)c(=O)[nH]n3C)CS[C@H]12)c1csc(N)n1,remaining activity,[2],117% (inactive)
CC[n+]1c(/C=C/C=C2/N(C)c3ccccc3C2(C)C)sc2ccccc21,remaining activity,[2],93.2% (inactive)
Nc1cc(Cl)c(NC2=NCCN2)c(Cl)c1,remaining activity,[2],118% (inactive)
CCCCNc1c(C(=O)OCC)c(C)nc2c1cnn2CC,remaining activity,[2],121% (inactive)
CC(C)NC[C@H](O)c1ccc(O)c(O)c1,remaining activity,[2],108% (inactive) and 104% (inactive)
NC1CONC1=O (centres undefined),remaining activity,[2],120% (inactive)
CC(C(O)c1ccc(O)cc1)N1CCC(Cc2ccccc2)CC1 (centres undefined),remaining activity,[2],105% (inactive)
O=S(=O)(c1cccc2c(Cl)cccc12)N1CCCNCC1,remaining activity,[2],110% (inactive)
O=C1N(c2ccccc2)c2ccccc2C1(Cc1ccncc1)Cc1ccncc1,remaining activity,[2],114% (inactive)
COC(=O)[C@H](NC(=O)c1cc(-c2ccccc2)nc2ccccc12)c1ccccc1,remaining activity,[2],97.3% (inactive)
Cc1cccc(C)c1NC(=O)C(C)N (centres undefined),remaining activity,[2],95.4% (inactive)
COc1cc(CNC(=O)CCCCCCC(C)C)ccc1O,remaining activity,[2],96.1% (inactive)
CC(=O)N[C@H](C(=O)O)C(C)(C)SN=O,remaining activity,[2],117% (inactive)
CN1[C@@H](CC(=O)c2ccccc2)CCC[C@H]1C[C@H](O)c1ccccc1,remaining activity,[2],115% (inactive)
CCOC(=O)c1cnc2c(cnn2CC)c1NN=C(C)C,remaining activity,[2],124% (inactive)
CCCn1cnc2c1c(=O)n(CCCCC(C)=O)c(=O)n2C,remaining activity,[2],93.8% (inactive)
NC(=O)OCC(COC(N)=O)c1ccccc1,remaining activity,[2],100% (inactive)
NC(N)=Nc1nc(CSCC/C(N)=N/S(N)(=O)=O)cs1,remaining activity,[2],102% (inactive)
CCCCCC(O)c1cccc(OCc2ccc3ccccc3n2)c1 (centres undefined),remaining activity,[2],98.9% (inactive)
O=[N+]([O-])c1ccc(-c2nc(-c3ccc(F)cc3)c(-c3ccncc3)[nH]2)cc1,remaining activity,[2],95.7% (inactive)
CCCCCCCCc1ccc(-c2ccc(C(=O)O)cc2)cc1,remaining activity,[2],124% (inactive)
CCC1(O)CC2CN(CCc3c([nH]c4ccccc34)[C@@](C(=O)OC)(c3cc4c(cc3OC)N(C)C3[C@]45CCN4CC=C[C@@](CC)([C@@H](OC(C)=O)[C@]3(O)C(=O)OC)[C@H]45)C2)C1 (some centres undefined),remaining activity,[2],102% (inactive)
Oc1ccc(/C=C/c2ccc(/C=C/c3ccc(O)cc3)c(Br)c2)cc1,remaining activity,[2],85% (inactive)
COc1cc2nc(N3CCN(C(=O)C4COc5ccccc5O4)CC3)nc(N)c2cc1OC (centres undefined),remaining activity,[2],92.2% (inactive)
NC(=O)c1cn(Cc2c(F)cccc2F)nn1,remaining activity,[2],117% (inactive)
CCN1C(=O)C=CC1=O,remaining activity,[2],102% (inactive)
CC(C)C(=O)c1c(C(C)C)nn2ccccc12,remaining activity,[2],125% (inactive)
CC(C)NCC(O)COc1ccc(COCCOC(C)C)cc1 (centres undefined),remaining activity,[2],91.4% (inactive)
Cc1cccc(C2CN(C)CCc3c2cc(O)c(O)c3Cl)c1 (centres undefined),remaining activity,[2],105% (inactive)
NC1(C(=O)O)CCc2cc(C(=O)O)ccc21 (centres undefined),remaining activity,[2],110% (inactive)
CCCCCCCCCCCCCCSCC(=O)O,remaining activity,[2],105% (inactive)
C#CCn1c(=O)c2c(ncn2C)n(C)c1=O,remaining activity,[2],109% (inactive)
CC1=C(/C=C/C(C)=C/C=C/C(C)=C/C=C/C=C(C)/C=C/C=C(C)/C=C/C2=C(C)C(=O)[C@@H](O)CC2(C)C)C(C)(C)C[C@H](O)C1=O,remaining activity,[2],107% (inactive)
